# Assay results published in the supplement of paper PMC6555819.
# System: VDR homodimer (NR concentration 270 nM)
# Assay: PBM binding z-score (relative to random genomic background probes); higher = stronger binding; sequences stand for … in GC…GCGATTGACAGCGTAGAATGAAGG
# Outline: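 Binding z-scores take random background probes as their reference. They come from custom Agilent 4×180K protein-binding microarrays incubated 1 h with ligand-free nuclear receptor dimers, with antibodies against each partner (one per run) detecting binding. Scanned fluorescence was regression-normalized.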
row,Sequence,PBM binding z-score
1,TCATATAGGTATAAGGTGAAAGTCGGTGTGGTAA,0.494
2,GCTATTAGTTGAAAGAGCAACCGAATGATTCTCG,-0.22
3,ACTAGCAGGCCATGTTTGGGTCACTCAAACAAAG,-0.169
4,ATCTCTAGGTAACAAGTTCACTGAAAGAGAGGAC,3.99
5,TCTGCTAGGGCAACGATGGTCAGCTAATCTGCTA,-0.735
6,GCTTGTAGATCAAGGTAAAGAAAGACTAAGCTAA,-0.505
7,TCTGCTAAGTCAACGATGGTCAGCTAATCTGCTA,-1.4
8,CCTACTGGGCCACGAAAGGTCGTTGATTCAGTGA,0.759
9,CAAACTAGGTCGAGAGGTCAAAGTCCGCTTCCCG,3.99
10,ACAGACAGGTGATGAAGGTAAGTCAGGCTATCAT,-0.186
11,ATCGAACGGTCGAAGGTGAGTATACCCACCCGAA,-0.147
12,AGAATGAGGTTAAGATCAGGGAAACAGAATACAT,0.379
13,ATATGTAGGTTAACGGTCATTCAGGTTGGTTCGC,1.84
14,TCTGCTAGGTCAGATGGTCAGCTAACGAGCTGCC,-0.819
15,TCTGCGAGGTCAGTTGGTCAGCTAACGAGCTGCC,2.02
16,TCGAGTAGGGTAGTCGGGGCATTCAGCCAACATA,0.229
17,AGAATGAGGTTACCAATGATCAGGGAAACGCTTG,0.0566
18,GCGACTGGGGCAAAGCGGGTTACCATAAGGTTGG,-0.483
19,AGAATGAGGTTATTAAGATCATGGAATTGCGGTC,1.5
20,GCGACTGGGGCATCAGCAGGTTACCCTAACTTAA,-0.558
21,CCTACTGGGCCACGAAAGGTCATTGTTTCAGTGA,2.75
22,CCCACTGGGCCATCAGGTCATTGATATCAACGTT,1.66
